Experimental data from the supplement of paper PMC6555819.

What was measured:
Test in all cases: PBM binding z-score (relative to random genomic background probes); higher = stronger binding; sequences stand for … in GC…GCGATTGACAGCGTAGAATGAAGG
[1] = tested on: FXR:RXRa (NR concentration 270 nM, RXRa partner concentration 90 nM)
Outline: (§1)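 Each nuclear receptor dimer, without ligand, was incubated for 1 h on custom Agilent 4×180K protein-binding microarrays. Binding was detected with antibodies against each partner (one per run), and scanned fluorescence was regression-normalized. The binding z-scores are referenced to random human genomic background probes.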

[2] = tested on: LXRa:RXRa (NR concentration 270 nM, RXRa partner concentration 90 nM)
Outline: as §1

[3] = tested on: LXRa homodimer (NR concentration 270 nM)
Outline: as §1

[4] = tested on: LXRb:RXRa (NR concentration 270 nM, RXRa partner concentration 90 nM)
Outline: as §1

[5] = tested on: LXRb homodimer (NR concentration 270 nM)
Outline: as §1

[6] = tested on: PPARa:RXRa (NR concentration 270 nM, RXRa partner concentration 90 nM)
Outline: as §1

[7] = tested on: PPARg:RXRa (NR concentration 180 nM, RXRa partner concentration 90 nM)
Outline: as §1

[8] = tested on: PPARg:RXRa 270nM:90nM, anti-RXR (NR concentration 270 nM, RXRa partner concentration 90 nM)
Outline: as §1

[9] = tested on: PPARg:RXRa 30nM:10nM, anti-RXR (NR concentration 30 nM, RXRa partner concentration 10 nM)
Outline: as §1

[10] = tested on: PPARg:RXRa 90nM:30nM, anti-RXR (NR concentration 90 nM, RXRa partner concentration 30 nM)
Outline: as §1

Sequence	PBM binding z-score [1]	PBM binding z-score [2]	PBM binding z-score [3]	PBM binding z-score [4]	PBM binding z-score [5]	PBM binding z-score [6]	PBM binding z-score [7]	PBM binding z-score [8]	PBM binding z-score [9]	PBM binding z-score [10]
CGAACGAGGGCATGAGTTGAAAGCAAATGCCGAT	0.434	0.165	-0.523	0.0977	-0.959	1.85	1.37	1.83	0.552	1.12
TCATTTAGGTAAAAGGTGAAAGTCGGTGTGGTAA	1.72	1.89	0.427	1.95	0.881	5.05	8.63	8.2	9.56	9.37
TATACAGGGTCAAAGGCCAGAGTTCGAATGTCGA	7.08	6.38	3.94	4.81	2.5	6.15	8.48	7.27	5.54	7.17
TCGAGTAGGTTACCAATGGGGCACTCAGCTTTCT	-0.431	0.466	-1.03	0.379	-0.732	0.966	0.351	1.39	1.09	1.15
ATAAGTAGGTTAAGGGTCATTCAGGTTGGTTCGC	4.91	4.67	3.52	4.65	2.15	6.55	12	9.92	10.7	11.2
AGTATGAGGTTAAGATCAGGGAAACAGAATACAT	1.71	2.36	0.00803	1.84	0.314	3.08	1.76	1.45	0.773	1.12
TTACCAAGGTGAAATGTCGTTGATGCACGCCTTG	0.891	0.622	-0.432	0.388	-0.436	2.35	2.41	3.4	1.94	3.36
CAAACTAGGACAAGGTCAAAGTCGGTTTGTGCCA	4.54	4.18	2.08	3.48	0.526	5.05	5.5	5.41	3.12	4.9
ATCTCGAGGTAACAAGTTCAGTGAAAGAGAGGAC	0.617	0.888	0.333	0.61	0.253	1.51	0.717	0.867	-0.0837	0.456
TCTAGCAGGCCTGAGGGTCACTCAAGAGGTACGG	1.03	1.18	-0.547	1.32	-1.24	2.38	0.588	1.57	1.62	1.44
AGAATGAGGTTGCCAAAGATCAGGGAAACGCTTG	0.0162	0.364	-0.555	0.0727	-0.656	0.857	0.786	0.932	0.289	0.435
ACTATTAGTTGAGACGAGGGCAACAGATAGGTTG	0.212	-0.0273	-0.073	0.0186	0.272	0.442	0.846	-0.171	0.0997	-0.129
CCGAGTTGGTTATGGGGCATTCAGGCAACGGTGA	0.0617	0.0147	-0.147	0.0515	-0.451	0.287	0.0793	0.583	-0.717	0.0357
TCAGACAGGTGAAGGTAACTAAGGTACGCAGTCG	1.03	2.57	-0.132	1.44	-0.0558	1.51	0.892	2.34	3.8	3.21
ATCTCTACGTAACCAAGTTCAGTGAATGCCGAAC	0.0268	0.0264	0.728	0.389	1.1	0.166	0.223	0.137	0.163	0.36
GCTTACGGGGCAAAGGTTATAGCATGAATAGAAT	2.32	2.71	0.016	3.48	0.208	5.38	8.91	8.3	7.37	9.06
CCTGCTAGGTCAATGGTTAGCTAAAGCAGCTCGC	2.78	1.76	-0.418	1.44	-0.3	2.63	3.33	3.77	1.16	3.2
CCTCGGAGGACAACAGGAGGTCAGAGTTGCCAGA	1.11	2.05	2.59	1.57	-0.486	2.02	0.634	0.674	-0.404	0.264
TCTTGTAGATCAACATGAGGTTAAGAAAGATCGA	0.309	1.61	0.535	1.19	0.134	1.62	0.344	1.66	2.62	2.31
GCAGCCAGGTGAAACGCAGGTAACTCAGGGTGGC	-0.375	-0.533	-0.628	-0.952	-1.52	0.132	0.166	-0.353	-0.793	-0.229
CGTCCAAGGTCAGAGAGCTCAGTGAATGCCGAGT	4.73	2.83	-0.139	1.84	-0.554	3.92	1.95	2.52	0.0748	1.43
TCTAGTTGGTCACGAAGGTCACACACGACGGGTA	2.82	3.04	1.75	3.17	0.769	3.71	3.45	4.6	3.66	4.25
TTACCAAGGCGAAAGGTCGTTGATGCACGCCTTG	1.27	1.41	0.121	1.38	-0.953	3.5	5.49	6.09	5.18	6.24
